Hit rate of the full screen: of about 2,400 compounds, about 750 (31%) were called active. This is one part of the list. Unmarked numbers belong to inactive results.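 Rule for the calls: active = median signal gain over dofetilide-blocked control wells reaching their mean plus 3 SD, so readout 1 at least 0; inactive = the rest.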

For the test, the target named is Voltage-gated inwardly rectifying potassium channel KCNH2 (Homo sapiens) (UniProt Q12809). The experiment in a line: modulators restoring hERG flux under dofetilide – cell-based, thallium flux, duplicate retest, dofetilide IC70, confirmation (AID 1835). The conditions noted are these: hERG cell line, FluxOR thallium flux, dofetilide-blocked; at 10 µM; hits give high values. Background: Block of hERG is tested as a sign of cardiac risk.
Voltage-gated inwardly rectifying potassium channel KCNH2 (Homo sapiens), sequence (Q12809 whole entry, looked up): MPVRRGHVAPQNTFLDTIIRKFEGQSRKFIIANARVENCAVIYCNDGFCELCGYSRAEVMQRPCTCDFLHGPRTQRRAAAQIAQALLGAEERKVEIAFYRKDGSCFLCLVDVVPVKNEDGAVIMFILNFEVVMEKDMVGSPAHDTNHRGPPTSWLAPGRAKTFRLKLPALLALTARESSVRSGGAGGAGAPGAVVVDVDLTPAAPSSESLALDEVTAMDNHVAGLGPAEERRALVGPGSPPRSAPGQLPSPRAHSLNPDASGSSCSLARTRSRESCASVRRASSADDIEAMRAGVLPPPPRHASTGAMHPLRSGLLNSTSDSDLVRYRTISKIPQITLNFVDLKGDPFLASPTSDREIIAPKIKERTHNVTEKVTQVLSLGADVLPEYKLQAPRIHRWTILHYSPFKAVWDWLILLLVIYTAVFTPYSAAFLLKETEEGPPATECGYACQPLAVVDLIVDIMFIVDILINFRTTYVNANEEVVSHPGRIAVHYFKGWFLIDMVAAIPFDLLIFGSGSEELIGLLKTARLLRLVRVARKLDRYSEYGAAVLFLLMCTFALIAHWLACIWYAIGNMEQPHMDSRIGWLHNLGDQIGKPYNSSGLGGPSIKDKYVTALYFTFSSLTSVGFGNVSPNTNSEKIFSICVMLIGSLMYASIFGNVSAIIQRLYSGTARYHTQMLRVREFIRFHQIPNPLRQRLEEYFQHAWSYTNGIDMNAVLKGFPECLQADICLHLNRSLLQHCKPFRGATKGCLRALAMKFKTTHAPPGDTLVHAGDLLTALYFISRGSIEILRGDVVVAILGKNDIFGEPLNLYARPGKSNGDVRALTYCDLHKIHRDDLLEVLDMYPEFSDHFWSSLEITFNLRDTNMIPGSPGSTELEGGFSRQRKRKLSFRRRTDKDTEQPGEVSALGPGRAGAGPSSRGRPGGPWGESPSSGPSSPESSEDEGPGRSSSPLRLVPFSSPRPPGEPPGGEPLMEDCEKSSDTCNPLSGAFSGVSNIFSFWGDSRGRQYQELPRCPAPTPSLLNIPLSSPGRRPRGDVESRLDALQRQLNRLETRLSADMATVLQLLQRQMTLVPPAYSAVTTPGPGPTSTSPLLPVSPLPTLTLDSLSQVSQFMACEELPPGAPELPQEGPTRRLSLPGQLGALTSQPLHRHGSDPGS
Regarding `Cc1ccc(NC(=O)c2ccc(CNS(=O)(=O)c3cccc(C(F)(F)F)c3)cc2)cc1`, the activity increase over dofetilide control, less the hit threshold was -1%. In the case of `COC(=O)c1cc(S(=O)(=O)NCC2CCN(Cc3cc(C)ccc3C)CC2)c[nH]1` it was -12%; in that of `C=CCN(c1ccc(Cl)cc1)S(=O)(=O)c1cccc(C(=O)O)c1`, 6% (active); in that of `O=C(NCC1CCCO1)c1ccc2c(=O)n(Cc3ccco3)c(SCC(=O)N3CCCC3)nc2c1` (stereo not given), 0%. In the case of `O=C(O)CCCCCNc1nc(=S)[nH]c2ccccc12` it was -7%; in that of `O=C1NC(=S)/C(=C\c2ccc(-c3ccccc3Cl)o2)S1`, -23%. In the case of `COCCn1c(=S)[nH]c2sc3c(c2c1=O)CCCC3` it was 28% (active); in that of `Cc1ccc(NC(=S)NC(=O)c2ccc(-c3ccccc3)cc2)cc1`, -2%; in that of `O=C(Cc1ccc(Cl)cc1)Nc1cccc(-c2nnc(-c3ccco3)o2)c1`, -15%. Take `CN(Cc1ccccc1)C1CCN(Cc2ccccc2[N+](=O)[O-])CC1`: the activity increase over dofetilide control, less the hit threshold was -16%. The value for `COc1cccc(-c2cc(C(F)(F)F)nc(N3CCCCC3)n2)c1` was -17%. In the case of `O=C(NC(=S)N1CCc2ccccc21)c1ccc(Br)o1` it was 12% (active); in that of `COc1cc(OC)cc(C(=O)NNC(=O)C(=O)Nc2cc(OC)c(Cl)cc2OC)c1`, 68% (active); in that of `Cc1cc(NC(=O)CSc2nnc(Nc3ccccc3)s2)no1`, -11%. Take `NS(=O)(=O)c1ccc(NC(=O)c2ccc(S(=O)(=O)N3CCc4ccccc43)cc2)cc1`: the activity increase over dofetilide control, less the hit threshold was -1%. The value for `CCc1nc2sc3c(c2c(=S)[nH]1)CC(C)(C)OC3` was -8%; that for `CCc1ccc2[nH]c(O)c(N=Nc3nc(-c4ccccc4)cs3)c2c1` was -8%. As for `O=C(Nc1ccc(NC(=O)C2CC2)nc1)c1cccs1`, the activity increase over dofetilide control, less the hit threshold is -21%. Consider `CCCCNC1=CC(=O)C(=O)c2ccccc21`, for which the activity increase over dofetilide control, less the hit threshold was -9%. In the case of `Cn1nc(C(=O)Nc2ccc3c(c2)OCO3)c2ccccc2c1=O`, the activity increase over dofetilide control, less the hit threshold was -16%. The value for `O=C(NC(=S)Nc1nc2ccccc2s1)c1ccco1` was -3%. Regarding `CC1CCCCC1n1c(=S)[nH]c2ccccc2c1=O` (stereo not given), the activity increase over dofetilide control, less the hit threshold is 1% (active).

Consider `O=c1c2cccnc2[nH]c(=S)n1CCC1=CCCCC1`, for which the activity increase over dofetilide control, less the hit threshold was -3%. In the case of `O=c1c(-c2cccc3ccccc23)[n+]([O-])c2ccccc2n1O` it was 9% (active); in that of `O=C(c1cc2c(s1)-c1ccccc1OC2)N1CCCC1`, 0%. In the case of `CC(=O)c1c(N2CCCC2)[nH]c(-c2ccccc2)nc1=S` it was -1%; in that of `Cc1ccnc(N2CCC(C(=O)Nc3ccc(Oc4ccccc4)cc3)CC2)n1`, -11%. With `CCCN(CC(=O)Nc1ccccc1C)C(=O)CCl`, the activity increase over dofetilide control, less the hit threshold is -13%.

On to `Cc1cc(C(=O)Nc2cccc3ccccc23)c(C)o1`, for which the activity increase over dofetilide control, less the hit threshold is -12%. As to `CC(=O)NCCc1nc2cc(NC(=O)c3ccc(Cl)cc3)ccc2n1C`, the activity increase over dofetilide control, less the hit threshold was -9%. With `Fc1cccc2sc(Nc3nc4c(F)cccc4s3)nc12`, the activity increase over dofetilide control, less the hit threshold is 22% (active). As for `CC(C)(C)OC(=O)C(Cl)(C(=O)OC(C)(C)C)c1ccc2nnnn2n1`, the activity increase over dofetilide control, less the hit threshold was -27%.

Take `COc1ccc([N+](=O)[O-])cc1N(CC(=O)NCc1ccco1)S(C)(=O)=O`: the activity increase over dofetilide control, less the hit threshold is -21%. As for `Cc1cc(C(=O)N/N=C/c2ccc(O)c([N+](=O)[O-])c2)n[nH]1`, the activity increase over dofetilide control, less the hit threshold is -13%.

With `O=C1OC(/C=C/c2ccccc2)=NC/1=C/c1ccco1`, the activity increase over dofetilide control, less the hit threshold was -15%.

Regarding `COc1ccc(Cn2c(O)cc(=O)[nH]c2=O)cc1`, the activity increase over dofetilide control, less the hit threshold was -9%. In the case of `O=C(NC(=S)NNC(=O)c1cccs1)c1ccc(Br)o1` it was -23%.

As for `Cc1cccc(N(C(=O)c2csnn2)C(C(=O)NCc2ccccc2)c2ccncc2)c1` (stereo not given), the activity increase over dofetilide control, less the hit threshold is -11%. The value for `COc1ccc(N(CC(=O)N2CCN(Cc3ccccc3)CC2)S(C)(=O)=O)cc1` was -16%; that for `Cn1c(=O)c2c(ncn2CC(=O)OCc2ccccc2)n(C)c1=O` was -11%; that for `COCCn1nnnc1C(c1ccc(C(F)(F)F)cc1)N1CCOCC1` (stereo not given) was -20%. Consider `Cc1cccc(NC(=O)C(=O)NNC(=O)c2ccc(C(C)(C)C)cc2)c1`, for which the activity increase over dofetilide control, less the hit threshold was 83% (active).

Take `Cn1c(=O)c(Sc2ccccc2)c(O)c2ccccc21`: the activity increase over dofetilide control, less the hit threshold was 2% (active).

Take `CC(/C=C1\SC(=S)N(NS(=O)(=O)c2ccc(C)cc2)C1=O)=C\c1ccccc1`: the activity increase over dofetilide control, less the hit threshold is 7% (active). In the case of `S=C(N/N=C/c1ccc(Cl)cc1)N1CCOCC1` it was -47%; in that of `O=C(CS(=O)(=O)Cc1ccccc1)Nc1ccc(Cl)cn1`, -11%; in that of `CCSc1nnc(NC(=O)Cn2cnc3c2c(=O)n(C)c(=O)n3C)s1`, -22%. In the case of `Cc1noc(C)c1CSc1ncnc2sc3c(c12)CCCCC3` it was 4% (active); in that of `Cc1ccc(/C=N/N2C(=O)c3ccccc3NC2c2ccc(C)cc2)cc1` (stereo not given), -7%.

For `COC(=O)c1sc(NC(=S)NC(=O)c2ccccc2F)nc1C`, the activity increase over dofetilide control, less the hit threshold is -3%. As to `O=C(NC(=S)Nc1nc(-c2cccc([N+](=O)[O-])c2)cs1)c1ccccc1Cl`, the activity increase over dofetilide control, less the hit threshold is -1%. Consider `COc1ccc(-c2csc(NC(=S)NC(=O)c3cccs3)n2)cc1OC`, for which the activity increase over dofetilide control, less the hit threshold was -1%. For the molecule `Cc1ccc(-c2csc3nc[nH]c(=S)c23)cc1`, the activity increase over dofetilide control, less the hit threshold is 45% (active).

For `COCCNC(=O)C1CCN(S(=O)(=O)N2CCC3(CC2)OCCO3)CC1`, the activity increase over dofetilide control, less the hit threshold was -21%. The value for `Cc1cccc(NC(=S)c2nc3ccccc3s2)c1` was -12%; that for `Cc1ccccc1NC(=S)NC(=O)c1cc(-c2ccccc2)nc2ccccc12` was 27% (active); that for `CSCC[C@H](NC(=O)Nc1ccc(C)cc1C)C(=O)O` was -8%. On to `CCc1ccc(C(C)NC(=O)C2CCCC2)cc1` (stereo not given), for which the activity increase over dofetilide control, less the hit threshold is 1% (active). The value for `O=c1c(O)c(-c2cccs2)oc2ccc(Cl)cc12` was 92% (active); that for `Cc1ccc2cc(CN(CCCN(C)C)C(=S)NCc3ccccc3)c(=O)[nH]c2c1C` was -19%; that for `O=C1CC(C(=O)N2CCOCC2)C2(CCCCC2)O1` (stereo not given) was -19%. In the case of `COc1ccc(N2CCN(C(=O)c3ccc(-c4ccccc4)cc3)CC2)cc1` it was -18%. In the case of `COc1cccc(OCC(=O)NNC(=O)C(=O)Nc2ccc(OC)cc2OC)c1` it was 39% (active); in that of `Cc1cc(NC(=O)Cn2c(=O)n(Cc3ccccc3)c(=O)c3ccccc32)no1`, -7%; in that of `S=c1[nH]nc(-c2ccccn2)n1/N=C/c1ccc(-c2ccccc2Br)o1`, -16%. As for `COc1ccc(N(CC(=O)NCc2cccnc2)S(=O)(=O)c2ccccc2[N+](=O)[O-])c(OC)c1`, the activity increase over dofetilide control, less the hit threshold is -3%. In the case of `CCCCCCc1cc2cc(-c3nnc(-c4ccccc4O)o3)c(=O)oc2cc1O` it was -16%; in that of `COc1ccccc1CC(=O)Nc1ccc(OC)c(OC)c1`, -8%; in that of `COC(=O)C1=C(C)NC2=C(C(=O)CCC2)C1c1ccc(-c2ccsc2C(=O)OC)o1` (stereo not given), 26% (active). In the case of `Nc1ccc(Cl)c(NC(=O)c2cccs2)c1` it was -11%; in that of `CCCCNC(=O)CC(NS(=O)(=O)c1ccc(C)cc1)c1ccco1` (stereo not given), -13%. As to `CC1Cc2ccccc2N1C(=S)NC(=O)c1ccc(Cl)cc1Cl` (stereo not given), the activity increase over dofetilide control, less the hit threshold is 55% (active).

Regarding `Cc1cc(C)c2nc(NC(=O)CN3C(=O)NC4(CCCC4)C3=O)sc2c1`, the activity increase over dofetilide control, less the hit threshold was -10%. For the molecule `Cc1ccc(C(C#N)c2ccc3c(C(F)(F)F)cc(C(F)(F)F)nc3n2)cc1` (stereo not given), the activity increase over dofetilide control, less the hit threshold is 8% (active). The value for `CCOC(=O)C(=CNc1ccc(OC)cc1[N+](=O)[O-])C(=O)OCC` was -10%; that for `CCCOC(=S)NC(=O)c1sc2ccccc2c1Cl` was 30% (active); that for `O=C(NC(=S)N1CCCC1)c1ccc(Cl)cc1` was 0%.

In the case of `CC(C)(C)NC(=O)C(=O)NNC(=O)c1ccccc1`, the activity increase over dofetilide control, less the hit threshold is -5%.

As for `S=c1[nH]cnc2scc(-c3ccc(Br)cc3)c12`, the activity increase over dofetilide control, less the hit threshold was 33% (active). For `O=C1c2ccccc2C(=O)N1c1cccnc1`, the activity increase over dofetilide control, less the hit threshold is -12%. The value for `O=C1CC(O)(C(F)(F)F)Oc2c1ccc1ccccc21` (stereo not given) was 13% (active). In the case of `COc1ccccc1NC(=O)Cc1nnc(SCC(=O)Nc2nccs2)n1C` it was -10%.

Regarding `O=C(NC(=S)N1CCN(c2ccc(F)cc2)CC1)c1cccs1`, the activity increase over dofetilide control, less the hit threshold was 25% (active).

For the molecule `Cc1ccc(O)c(Sc2cc(C)ccc2O)c1`, the activity increase over dofetilide control, less the hit threshold is -34%. In the case of `CC(C)(C)c1cc(CCC(=O)NCc2ccncc2)cc(C(C)(C)C)c1O`, the activity increase over dofetilide control, less the hit threshold was -11%.

Consider `CCCOc1ccc(-c2c(=O)n(O)c3ccccc3[n+]2[O-])cc1`, for which the activity increase over dofetilide control, less the hit threshold was 51% (active). The value for `CC(=O)C1=C(C)NC(=O)NC1/C=C/c1ccccc1` (stereo not given) was -1%; that for `O=C(COC(=O)C1C2CC3OC(=O)C1C3C2)Nc1ccc(Cl)cc1` (stereo not given) was -17%. In the case of `Cc1cccc(N2C(=O)C(O)=C(C(=O)c3cccs3)C2c2cccc(Oc3ccccc3)c2)n1` (stereo not given) it was -12%; in that of `COc1ccc(C(=O)Nc2ccc(-n3nncc3C(C)(C)C)cc2)cc1`, -4%; in that of `O=[N+]([O-])c1ccc(CSc2nnc(SCc3ccc(Cl)cc3)s2)cc1`, 0%.

Take `Oc1c(Br)cc(Br)cc1C=Nc1ccc2c(c1)OCCO2`: the activity increase over dofetilide control, less the hit threshold was -12%. In the case of `CCOC(=O)Cc1csc(NC(=S)NC(=O)c2ccc(Cl)cc2)n1` it was 11% (active); in that of `C=CCNc1sc(C(=O)C(C)(C)C)c(N)c1C#N`, -14%; in that of `S=c1nc(-c2ccc(Br)cc2)[nH]c2ccccc12`, 50% (active). Take `CCOC(=O)C1=C(N)Oc2cc(O)ccc2C1c1cccnc1` (stereo not given): the activity increase over dofetilide control, less the hit threshold was -12%. Consider `CC(=O)N1CCc2cc(S(=O)(=O)N3c4ccccc4CC3C)ccc21` (stereo not given), for which the activity increase over dofetilide control, less the hit threshold was -14%. In the case of `CCCn1c(SCN2C(=O)c3ccccc3C2=O)nc2cc(Cl)ccc2c1=O` it was 20% (active). In the case of `O=C1NCC(=O)N2C(c3ccccc3)c3[nH]c4ccccc4c3C[C@@H]12` (stereo not given in full) it was -22%; in that of `CC(Sc1n[nH]c(=O)[nH]c1=O)C(=O)OCc1ccccc1` (stereo not given), -11%.

Values taken from PubChem BioAssay AID1835 (Johns Hopkins Ion Channel Center, 2009).
